From PubChem
An excerpt weighted towards active compounds, which were near 7.3% of everything screened.
Tau fibril FP: inhibitors of human tau fibril formation | K18 P301L tau heparin fibrillization, Alexa594 FP, 6 h | Potency, µM (series often up to 57.7 µM), inactives show at the highest dose activity, negative = inhibition, hits mostly inhibitors | 0.39% of 280,000 active | AID 1468; also: nearly all actives have a fitted effect of over 55% in size
Target sequence (P10636 561-689 P618L limits assumed): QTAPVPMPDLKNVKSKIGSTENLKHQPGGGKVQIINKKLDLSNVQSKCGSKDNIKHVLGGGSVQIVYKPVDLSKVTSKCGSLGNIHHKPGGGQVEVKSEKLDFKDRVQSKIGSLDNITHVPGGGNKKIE
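Heparin (20 uM) drove fibril formation of recombinant tau K18 P301L, 15 uM unlabeled with 0.24 uM Alexa 594 label, for 6 hr at 37 C in 100 mM sodium acetate pH 7. Fluorescence polarization (555/632 nm) read 1 hr after 30 uM ThT.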
Gal4-VP16 FLuc: inhibits Gal4-VP16 luciferase reporter, ROR gamma counter-screen. AID 2546. Drosophila S2 Gal4-VP16 UAS-luciferase, luminescence, 20 h. 3.5% of 310,000 active. Potency, µM (top dose mostly 53.6 µM), for inactives: at the highest dose activity, negative = inhibition, actives largely listed as inhibitors;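 also: Gal4-VP16 expression switched on by copper sulfate through the metallothionein promoter; nearly all actives have a fitted effect of over 50% in size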
RORgamma inh: ROR gamma (mouse) transcription inhibition; P51450; Drosophila S2 Gal4-RORgamma UAS-luciferase reporter, 20 h; Potency, µM (top dose mostly 53.6 µM), for inactives: at the top dose activity change, negative = inhibition, actives largely listed as inhibitors; 5.4% of 310,000 active; AID 2551; also: nearly all actives have a fitted effect of over 60% in size
Target sequence (P51450 whole entry, looked up, the tested form may be a part): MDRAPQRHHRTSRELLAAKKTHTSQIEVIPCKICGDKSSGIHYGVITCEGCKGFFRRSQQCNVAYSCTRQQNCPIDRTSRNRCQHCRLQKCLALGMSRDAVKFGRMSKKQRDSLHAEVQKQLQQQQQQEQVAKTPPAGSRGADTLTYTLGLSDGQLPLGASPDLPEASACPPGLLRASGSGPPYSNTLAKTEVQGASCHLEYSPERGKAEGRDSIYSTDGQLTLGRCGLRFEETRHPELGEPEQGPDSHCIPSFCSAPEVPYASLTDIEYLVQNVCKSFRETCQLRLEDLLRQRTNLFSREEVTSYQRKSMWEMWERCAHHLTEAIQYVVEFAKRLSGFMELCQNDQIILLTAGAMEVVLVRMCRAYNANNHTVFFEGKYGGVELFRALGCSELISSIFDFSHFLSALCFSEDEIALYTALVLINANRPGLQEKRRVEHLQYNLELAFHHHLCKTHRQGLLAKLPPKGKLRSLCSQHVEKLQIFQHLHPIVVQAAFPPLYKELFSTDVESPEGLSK
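Stably transfected Drosophila Schneider cells are the test system, with ROR gamma fused to Gal4 and luciferase under UAS control; luminescence is read after 20 hr of 700 uM copper sulfate induction at ambient temperature.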
Tau ThT inhib: inhibitors of human tau fibril formation, thioflavin T binding; P10636; recombinant tau K18 P301L, heparin-induced fibrillization, ThT fluorescence; Potency, µM (highest dose often 57.4 µM), inactives show at the highest dose activity, negative = inhibition, actives largely listed as inhibitors; 2.1% of 270,000 active; AID 1460; also: nearly all actives have a fitted effect of over 55% in size
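K18 P301L tau (15 uM + 0.24 uM Alexa 594-tagged), heparin 20 uM, NaOAc pH 7, 6 h 37 C; ThT 30 uM, 1 h RT, ex 450/em 510 nm.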
Tau fluor counter: counter-screen for tau fibril formation inhibitors. tau K18 P301L (four-repeat tau fragment) Alexa594 fluorescence, heparin fibrillization. Potency, µM (series often up to 57.7 µM), for the others: top-dose activity change, negative = decrease. AID 1463. 0.93% of 280,000 active; also: nearly all actives have a fitted effect of over 55% in size
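Human K18 P301L tau (15 uM unlabeled plus 0.24 uM Alexa 594-labeled, final) in 100 mM sodium acetate pH 7 was mixed with compound and 20 uM heparin and incubated 6 hr at 37 C.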
An asterisk follows results filed as active; ? = inconclusive; nt = not tested or not shown; ! = not active in a repeat; [ ] = dose if it differs, or a comment. Calls follow the shape of the dose curve; as a rule, active = well fitted curve in the direction sought with a large enough effect; inconclusive = small, poorly fitted or top-dose-only effect, or another doubt; inactive = no such curve, though single readings can be large; an effect the other way counts as inactive or inconclusive. % is scaled to controls: 0 for no effect and ±100 for the full control effect; potency is read from the fitted curve at half-maximal effect.

SMILES	Tau fibril FP	Gal4-VP16 FLuc	RORgamma inh	Tau ThT inhib	Tau fluor counter
O=C(O)CSc1cc(C(=O)c2cc(F)ccc2O)cn2c(=O)c3c(-c4ccccc4)csc3nc12	-13%	-17%	35µM*	28µM*	-25%
Cc1cnc(CNc2nc(-c3ccc(N(C)C)cc3)nc3ccccc23)cn1	8%	11µM*	?	?	?
COc1ccc(-c2n[nH]c(=S)n2C2CCCCC2)cc1	-2%	7.1µM*	3.2µM*	-8%	-11%
Nc1ccc(-c2nc3ccc([N+](=O)[O-])cc3[nH]2)cc1	14%	-21%	28%[10 µM]	13µM*	?
Cc1cc(-c2ccc(S(=O)(=O)Nc3cc(Cl)ccc3C)s2)on1	?	nt	nt	-3%	-29%
CCC(Oc1ccccc1)C(=O)Nc1nnc(C)s1 (configuration not stated)	0%	1%	-23%	-11%	-1%
COc1cc(Cl)c(C)cc1NC(=O)CC1CCCC1	nt	-8%	24%	nt	nt
Cc1nc(SCCC(=O)O)c2cc(-c3ccccc3)sc2n1	nt	0.5µM*	0.89µM*	nt	nt
CCOc1cc(NC(=S)NCC2CCCO2)c(OCC)cc1NC(=O)c1ccccc1C (configuration not stated)	14%	?	10µM*	-5%	-20%
COc1ccc(OCC(O)CNc2ccc(Br)cc2)cc1 (configuration not stated)	14%	?	?	?	18µM*[quencher]
Cn1cc(-c2nc3cnc(Oc4ccccc4)nc3n(CCC#N)c2=O)c2ccccc21	nt	0%	-6%	nt	nt
Cc1nn(C)c2c1c(C(F)(F)F)cc(=O)n2Cc1ccc(Br)cc1F	-9%	nt	nt	-13%	-12%
O=c1c(O)c(-c2ccc(O)cc2O)oc2cc(O)cc(O)c12	?	1%	5%	13µM*	28µM*[quencher]
CN1CCN(c2ccc(NC(=S)NC(=O)c3cccc4c(Cl)cccc34)cc2)CC1	nt	-13%	?	nt	nt
COC(C(=O)C(O)C(C)O)C1Cc2cc3cc(OC4CC(OC5CC(O)C(O)C(C)O5)C(O)C(C)O4)c(C)c(O)c3c(O)c2C(=O)C1OC1CC(OC2CC(OC3CC(C)(O)C(O)C(C)O3)C(O)C(C)O2)C(O)C(C)O1 (configuration not stated)	nt	0.79µM*	0.71µM*	nt	nt
Cc1ccc(C(=O)Nc2ncc(Cc3ccc(SC(F)F)cc3)s2)cc1	-7%	?	13µM*	-6%	-17%
CC(C)CN1CCC2(CC1)CCN(C(=O)c1cnccn1)CC2	nt	-4%	-9%	nt	nt
CC(=O)Oc1ccc(C2(C)CC(C)(C)NC(=S)N2C)c(OC(C)=O)c1 (configuration not stated)	-4%	?	13µM*	-9%	-5%
CN(Cc1ccccc1)C(=O)c1[nH]cnc1C(=O)NCC(=O)OC(C)(C)C	nt	-27%	?	nt	nt
CCN(CC)c1ccc(/C=N/O)cc1	1%	4%	27%	-12%	-10%
CCOC(=O)CSc1nnc(-c2ccccc2NC(=O)c2ccccc2)o1	-2%	-7%	-10%	2%	2%
CCOc1ccc(C(=O)Nc2ccc3nc(N(CC)CC)cc(C)c3c2)cc1	9%	nt	nt	?	16µM*[quencher]
COC(=O)c1ccccc1NC(=O)CSc1nc2ccccc2nc1Cc1ccc(F)cc1	-2%	nt	nt	-1%	-3%
CC(C)[C@H](NC(=O)[C@H](CCC(N)=O)NC(=O)CNC(=O)[C@@H]1CCCN1C(=O)[C@H](Cc1ccc(O)cc1)NC(=O)CN)C(=O)O	nt	0%	11%	nt	nt
COc1ccc(N2CCN(C(=O)Cn3cnc4nc5c(cc4c3=O)CCCC5)CC2)cc1	-9%	nt	nt	?	-25%
SMILES	Tau fibril FP	Gal4-VP16 FLuc	RORgamma inh	Tau ThT inhib	Tau fluor counter
COc1ccc(C)cc1NC(=O)NNC(=O)c1cc2ccccc2cc1O	nt	-5%	-19%	nt	nt
CN(C(=O)c1ccccc1C(=O)OCC(=O)NC(=O)NC(C)(C)C)C1CCCCC1	1%	10%	20%	-6%	0%
Cc1ccc(NC(=S)N2CCCCCC2)c(C)c1	nt	18µM*	?	nt	nt
CCn1c(-c2sc(-c3ccccc3)nc2C)n[nH]c1=S	-3%	?	3.5µM*	-11%	-6%
CCC(C)n1c(=S)[nH]c2c(sc3ccc([N+](=O)[O-])cc32)c1=O (configuration not stated)	?	1.3µM*	0.63µM*	?	-11%
CC1CCN(S(=O)(=O)c2ccc(C(=O)Nc3nnc(-c4ccncc4)o3)cc2)CC1	2%	4µM*	1.1µM*	5%	2%
CN(c1ccc(F)cc1)S(=O)(=O)N1CCCC(C(=O)NCCc2ccccc2)C1 (configuration not stated)	2%	nt	nt	-3%	-10%
COc1ccc(-c2nc(C)ncc2N=Nc2ccccc2)cc1	15%	10%	13%	?	?
CSCCC(N=C1NS(=O)(=O)c2ccccc21)C(=O)NCCc1ccccc1 (configuration not stated)	nt	-5%	14%	nt	nt
CN(C)c1ccc(N/C=C/C(=O)c2ccccc2)cc1	-18%	10µM*	5.6µM*	1.8µM*	?
CCOc1cc2sc(N3CCC(C(=O)Nc4ccccc4Cl)CC3)nc2cc1Br	8%	nt	nt	?	-30%
COc1ccccc1NC(=O)c1cc2cc(Br)ccc2cc1O	-6%	8.9µM*	?	nt	6.3µM*[quencher]
Cc1ccc(C(=O)NNC(=S)Nc2cccc3ccccc23)s1	?	-14%	0.79µM*	13µM*	-27%
COC(=O)c1cn(-c2ccccc2)nc1-c1ccncc1	0%	3%	-28%	-2%	0%
